# Bioassay records: PubChem, National Center for Advancing Translational Sciences (NCATS)
# Rows were chosen to be rich in hits. Some 2.4% of all compounds tested hit in one or more screens of this group.
# Pol beta inh – inhibitors of human DNA polymerase beta; 340,000 tested, 1.3% active; Pol beta primer extension/strand displacement, fluorescence kinetic; Potency, µM (series often up to 114 µM), for the others: at the top dose activity change, negative = inhibition, actives largely listed as inhibitors; AID 485314; note: % is set by controls: 0 for no effect and ±100 for the full control effect
#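 Curves were derived by four-parameter Hill fits of normalized qHTS data. The kinetic fluorescent primer-extension read was taken at 0 and 10 min after 50 nM substrate, following a 15 min room-temperature preincubation of 10 nM enzyme with compounds.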
# WRN helicase inh – WRN helicase (human) inhibition; Q14191; WRN helicase unwinding, fluorescent forked duplex, kinetic; Potency, µM (titrated, usually from 114 µM), for inactives: at the highest dose activity change, negative = inhibition, most hits filed as inhibitors; 360,000 tested, 0.46% active; note: % is set by controls: 0 for no effect and ±100 for the full control effect; nearly all actives have a fitted effect of over 55% in size
# Target sequence (Q14191 whole entry, looked up): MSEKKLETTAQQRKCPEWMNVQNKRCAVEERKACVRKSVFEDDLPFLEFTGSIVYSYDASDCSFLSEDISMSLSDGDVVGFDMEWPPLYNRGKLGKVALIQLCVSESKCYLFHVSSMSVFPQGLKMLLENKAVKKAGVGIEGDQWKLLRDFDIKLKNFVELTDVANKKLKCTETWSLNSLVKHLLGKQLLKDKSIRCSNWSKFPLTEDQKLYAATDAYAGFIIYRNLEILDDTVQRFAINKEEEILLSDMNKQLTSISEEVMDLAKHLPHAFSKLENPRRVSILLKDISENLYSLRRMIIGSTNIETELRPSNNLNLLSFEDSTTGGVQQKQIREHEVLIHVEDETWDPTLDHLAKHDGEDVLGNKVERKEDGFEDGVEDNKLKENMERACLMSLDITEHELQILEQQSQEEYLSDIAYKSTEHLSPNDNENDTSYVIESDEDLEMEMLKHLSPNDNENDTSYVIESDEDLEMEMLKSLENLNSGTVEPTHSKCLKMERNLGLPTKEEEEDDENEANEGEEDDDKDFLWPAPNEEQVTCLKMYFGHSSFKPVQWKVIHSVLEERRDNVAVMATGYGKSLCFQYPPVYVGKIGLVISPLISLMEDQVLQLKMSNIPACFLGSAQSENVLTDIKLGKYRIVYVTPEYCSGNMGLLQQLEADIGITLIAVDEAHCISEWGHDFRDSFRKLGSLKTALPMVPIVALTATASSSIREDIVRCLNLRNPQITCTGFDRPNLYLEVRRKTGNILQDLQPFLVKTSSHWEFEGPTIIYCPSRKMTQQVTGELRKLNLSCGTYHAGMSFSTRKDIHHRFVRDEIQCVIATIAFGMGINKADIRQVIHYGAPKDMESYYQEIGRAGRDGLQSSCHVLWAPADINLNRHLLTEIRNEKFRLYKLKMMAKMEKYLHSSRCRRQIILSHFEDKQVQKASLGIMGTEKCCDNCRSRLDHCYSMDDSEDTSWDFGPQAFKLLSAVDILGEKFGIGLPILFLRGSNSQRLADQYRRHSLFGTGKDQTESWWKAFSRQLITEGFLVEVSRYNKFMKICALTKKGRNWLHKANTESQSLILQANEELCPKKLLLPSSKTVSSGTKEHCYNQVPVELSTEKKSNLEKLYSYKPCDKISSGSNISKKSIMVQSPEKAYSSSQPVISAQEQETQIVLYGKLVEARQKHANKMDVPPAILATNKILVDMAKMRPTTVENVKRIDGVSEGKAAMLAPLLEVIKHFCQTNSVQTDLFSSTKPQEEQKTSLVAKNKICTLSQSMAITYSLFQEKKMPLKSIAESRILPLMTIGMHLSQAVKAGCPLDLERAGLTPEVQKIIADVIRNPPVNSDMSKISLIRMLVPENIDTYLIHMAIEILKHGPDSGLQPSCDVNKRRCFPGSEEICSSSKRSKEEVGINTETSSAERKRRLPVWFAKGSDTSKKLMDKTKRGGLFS
#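 Screening of the MLSMR collection measured strand separation of a quenched forked DNA duplex (100 nM) by 20 nM WRN with 2 mM ATP, all final. Compounds were preincubated with enzyme 15 min at room temperature.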
# FEN1 inhibitor – human FEN1 inhibition; P39748; Recombinant FEN1 flap cleavage, fluorescence, 15 min; Potency, µM (series often up to 114 µM), inactives show top-dose activity change, negative = inhibition, usual class: inhibitors; 390,000 tested, 0.35% active; AID 588795; note: % is set by controls: 0 for no effect and ±100 for the full control effect; nearly all actives have a fitted effect of over 65% in size
#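 In this screen, 50 nM flap DNA substrate was added to 10 nM FEN1 pretreated with compound for 15 min at room temperature; cleavage was followed with reads at 0 and 15 min, and Hill fitting gave concentration–response parameters.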
# Pol eta inh – DNA polymerase eta (human) inhibition; Q9Y253; recombinant Pol eta, fluorescent DNA replication assay; Potency, µM (doses to about 114 µM), without a hit: top-dose activity change, negative = inhibition, hits mostly inhibitors; 390,000 tested, 1.2% active; note: % is set by controls: 0 for no effect and ±100 for the full control effect
#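 Pol eta at 10 nM preincubated with compounds 15 min at room temperature; reaction started with fluorescent substrate (50 nM final) and read kinetically at 0 and 10 min.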
# POLI inh – inhibitors of human DNA polymerase iota; Q9UNA4; 390,000 tested, 1% active; Pol iota fluorescent replication assay, 10 min; Potency, µM (top dose mostly 115 µM), for inactives: at the top dose activity, negative = inhibition, actives largely listed as inhibitors
#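 Fluorescent replication assay read twice, at 0 min and 10 min after adding 50 nM (final) substrate. Enzyme (10 nM) and compounds were first incubated 15 min at room temperature; enzyme-free buffer wells were negative controls.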
# Pol kappa inh – inhibitors of human DNA polymerase kappa; Q9UBT6; purified Pol kappa, fluorescent DNA synthesis assay, 10 min; Potency, µM (titrated, usually from 107 µM), without a hit: at the highest dose activity, negative = inhibition, most hits filed as inhibitors; 400,000 tested, 0.53% active; AID 588579; note: % is set by controls: 0 for no effect and ±100 for the full control effect
#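 Kinetic fluorescence screen: compound preincubated 15 min RT with 10 nM enzyme; 50 nM substrate (final) initiates; reads at 0/10 min.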
# Starred values were filed as active, the others as inactive; u = inconclusive; x = no result given; [ ] = dose if it differs, or a comment. Calls come from the whole dose curve; as a rule, active = well fitted curve in the direction sought with a large enough effect; inconclusive = small, poorly fitted or top-dose-only effect, or another doubt; inactive = no such curve, though single readings can be large; an effect the other way counts as inactive or inconclusive. Potency is the fitted concentration of half-maximal effect.
SMILES,Pol beta inh,WRN helicase inh,FEN1 inhibitor,Pol eta inh,POLI inh,Pol kappa inh
COC(=O)c1ccccc1NC(=O)Cn1c(=O)n(-c2ccc(C)cc2)c(=O)c2ccccc21,5.6%,x,14.0%,-23.1%,-11.3%,-3.1%
CN(C)c1ccc(/C=C2/CCCc3c2nc2ccccc2c3C(=O)O)cc1,x,x,u,x,u,79.4µM*
CCOC(=O)c1ccc(N(C(=O)c2ccccc2)c2ccccc2)cc1,x,x,-26.7%,x,u,-15.3%
CC(=O)N1CCC[C@@]2(CCN(C(c3ccccc3)c3ccccc3)C2)C1,x,x,x,x,x,-2.6%[60.1 µM]
COc1cc(C(=S)N2CCN(c3cccc(Cl)c3)CC2)ccc1O,u,-9.3%,-20.1%,-9.9%,-17.5%,8.2%
O=C(COC(=O)/C=C/c1ccc(Br)o1)NC1CCCCC1,x,-28.7%,-16.4%,u,22.4µM*,79.4µM*
O=C(NOC(=O)c1ccccc1F)c1ccc(OC(F)F)cc1,-2.9%,-5.6%,-0.1%,1.1%,27.9%,-13.6%
CCOc1ccc(OCCC(=O)NNC(=O)c2nn(C)c(=O)c3ccccc23)cc1,35.5µM*,2.7%[11.6 µM],-7.1%,u,u,-32.4%
CN(CC(=O)NC(=O)NCc1ccccc1)CC(=O)Nc1ccc(Cl)c(C(F)(F)F)c1,x,-6.9%[11.6 µM],-20.4%,-11.2%,89.1µM*,-27.8%
Nc1n[nH]c(=S)n1/N=C1/C(=O)Nc2ccccc21,u,-31.5%[57.1 µM],89.1µM*,6.5%,-6.3%,-21.9%
CC(=O)Cn1nnc2sc3c(c2c1=O)CCC(C(C)(C)C)C3 (stereo not given),14.7%,1.9%,-16.4%,-9.8%,64.6%,-18.2%
COC(=O)CCCC1=CC2=CC(=O)C(C)(OC(=O)c3cccs3)C(=O)C2=CN1Cc1ccc2c(c1)OCO2 (stereo not given),50.1µM*,-6.7%[11.6 µM],1.3%,u,31.6µM*,-35.5%
CCN(c1cc(C)cc(C)c1)S(=O)(=O)c1nnc(NC(=O)c2cccc(F)c2)s1,13.2%,x,5.3%,u,14.3%,-4.3%
CN1CCN(c2ncc3nc(-c4cccs4)c(=O)n(Cc4cccs4)c3n2)CC1,x,x,x,x,x,-16.7%[60.1 µM]
Cc1c(N2C(=O)c3ccc(Br)cc3C2=O)c(=O)n(-c2ccccc2)n1C,u,-1.3%,6.8%,-7.0%,21.1%,-3.8%
COC(=O)CCCC1=CC2=CC(=O)C(C)(OC(=O)c3cccs3)C(=O)C2=CN1CCc1c[nH]c2ccccc12 (stereo not given),-14.9%,-4.4%[57.1 µM],-5.7%,-3.8%,50.1µM*,u
O=C(O)CC1(c2ccccc2)C(=O)c2ccccc2C1=O,2.6%,-2.6%,-0.2%,-15.9%,23.1%,-11.3%
Oc1c(C=Nc2ccc(Cl)cn2)sc2ccccc12,-27.3%,-0.9%,-0.4%,-22.1%,-3.1%,-2.7%
C/C(=N\Nc1ccc(C(=O)O)cc1)c1ccc(Cl)s1,2.7%,2.4%,6.1%,-11.5%,-0.2%,-4.6%[60.1 µM]
COc1ccc2ccccc2c1C1CC(=O)N2CN(C3CCCCC3)CSC2=C1C#N (stereo not given),89.1µM*,-2.2%,u,u,u,-44.4%
Cn1c(SCC(=O)c2ccc(O)c(O)c2)nnc1-c1cccs1,3.55µM*,u,6.7%,22.4µM*,28.2µM*,79.4µM*
